Measured values: PubChem BioAssay AID488896 (Broad Institute, 2010)
About 3,100 (0.97%) of roughly 320,000 compounds were called active. The sample holds actives, similar compounds and a random draw of the others, so the mix is not that of the screen.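 How the source made its calls: active means mean replicate inhibition of at least 70% and a set share of replicates each scoring 70 or more; inconclusive means meets just one of the two criteria; inactive means fails both criteria.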

What follows are compounds tested against Scavenger receptor class B member 1 (Mus musculus) (UniProt Q61009) (assay: mouse SR-BI DiI-HDL uptake blockers – ldlA[mSR-BI] cells, fluorescence, single point, primary screen (AID 488896;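 further: 0% = median of neutral control wells and 100% = median of positive control wells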)). Conditions: ldlA[mSR-BI] CHO cells, 3 h, at 12.5 µM, hits give high values.
Sequence of Scavenger receptor class B member 1 (Mus musculus) (Q61009 whole entry, looked up): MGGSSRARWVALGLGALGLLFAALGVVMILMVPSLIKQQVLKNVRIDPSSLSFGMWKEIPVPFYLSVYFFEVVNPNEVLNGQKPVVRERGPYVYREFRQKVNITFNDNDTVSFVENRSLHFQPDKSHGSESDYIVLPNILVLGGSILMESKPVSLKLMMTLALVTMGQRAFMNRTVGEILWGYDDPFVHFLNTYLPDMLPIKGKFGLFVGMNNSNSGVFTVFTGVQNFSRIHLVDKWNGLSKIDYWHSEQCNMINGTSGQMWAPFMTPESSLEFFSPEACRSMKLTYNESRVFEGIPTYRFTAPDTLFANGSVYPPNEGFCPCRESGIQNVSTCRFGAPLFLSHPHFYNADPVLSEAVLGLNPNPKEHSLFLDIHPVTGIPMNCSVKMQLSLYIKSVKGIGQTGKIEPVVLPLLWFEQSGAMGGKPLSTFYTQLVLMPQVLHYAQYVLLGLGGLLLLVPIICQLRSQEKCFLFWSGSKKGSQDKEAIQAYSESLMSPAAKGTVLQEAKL

inhibition, active:
COc1cccc(/C=C2\Sc3ccc(C(=O)NCC4CCCO4)cc3N(C)C2=O)c1 (configuration not stated) 76.6%, COc1ccc(C(CNC(=O)c2cccc(S(=O)(=O)Nc3ccccc3Cl)c2)N2CCOCC2)cc1 (configuration not stated) 79.7%, CC(C)(C)c1cc(C(=O)NN)n(Cc2ccc(Cl)cc2Cl)n1 80.1%, COc1ccc(/C=N/NC(=O)CNC(=O)c2ccc(S(=O)(=O)N3CCCC3)cc2)c(OC)c1 84.2%, CCCC(=O)N1CCN(c2nnc(-c3ccc(C)cc3)c3ccccc23)CC1 76.8%, CCCOC(=O)c1[nH]c2c(c1C)C(=O)CC(c1cc(OC)c(OC)c(OC)c1)C2 (configuration not stated) 81.3%, O=C(N/N=C/c1cc([N+](=O)[O-])ccc1O)/C(=C\c1cccs1)NC(=O)c1ccccc1 113%, CCCCN1C(=O)/C(=C/C=C2/C=Cc3ccccc3N2CC)SC1=S 146%, O=C1Nc2ccc(Br)cc2/C1=N/N=C/C1=C(N2CCOCC2)C(=C\c2ccccc2)/CC1 147%, COC(=O)c1c(NC(C)=O)sc(C(=O)Nc2ccccc2OC)c1C 71.5%, CC(=O)Nc1cccc(-c2csc(Nc3cccc(C)n3)n2)c1 76.4%, COc1ccc(-c2c(C)cc3oc(=O)cc(-c4ccccc4)c3c2C)cc1C=O 75.1%, COc1ccc(C)cc1Nc1nc(-c2c(C)[nH]c3ccccc23)cs1 77.1%, C(=N\N1CCN(c2ccccn2)CC1)/C1=C(N2CCOCC2)C(=C/c2ccccc2)/CC1 95.8%, N#C/C(=C\C1=C(N2CCOCC2)C(=C\c2ccccc2)/CC1)C(=O)Nc1ccccc1F 83.9%, Cc1c(Cl)c([N+](=O)[O-])nn1Cc1ccc(C(=O)N/N=C\c2cc(Cl)ccc2O)o1 129%, CCCCCCC(=O)Nc1nc(C)c(-c2csc(Nc3cc(Cl)ccc3OC)n2)s1 97.4%

inhibition, inactive:
O=C(Nc1ccc2ccccc2c1[N+](=O)[O-])c1ccccc1 14.4%, CCOC(=O)N(Cc1ccccc1)C1CC1 1.61%, COc1cc(NC(=O)COc2ccccc2Cl)ccc1NC(=O)C(C)C 49.8%, Cc1nn(-c2ccc(F)cc2)c(Cl)c1/C=C(/CCC(=O)O)c1nc2ccccc2s1 -16%, COc1ccc(-c2c(C)cc3oc(=O)cc(-c4ccccc4)c3c2C)cc1F 68.3%, CCc1ccc(C(=O)C(C)OC(=O)CN2C(=O)NC3(CCCC3)C2=O)cc1 (configuration not stated) -13.5%, Cc1cccc(C)c1OC(=O)CSc1nnc(-c2ccccc2)o1 -9.02%, O=[N+]([O-])c1ccc(N=NNc2ccc([N+](=O)[O-])cc2)cc1 -5.77%, O=C(COc1ccc(/C=N/NC(=O)c2ccc(O)cc2)cc1)Nc1ccc([N+](=O)[O-])cc1 24.6%, C=CCCC(=O)N1C[C@H]2CON(C)[C@H]2C[C@H]1c1cccc(Nc2ccccc2)c1 2.33%, COc1cccc(C=CC(=O)C=CC=Cc2ccccc2)c1 -11.1%, Oc1ccc(-c2nc3ccccc3nc2-c2ccc(O)cc2O)c(O)c1 26%, CC1CN(Cc2ccccc2)C(=S)NC1=O (configuration not stated) -4.96%, CCOc1cc(C=NNC(=O)CCCC(=O)NN=Cc2ccc(O)c(OCC)c2)ccc1O 7.36%, O=C(N/N=C/c1ccccn1)c1ccc(S(=O)(=O)N2CCCCCC2)cc1 10.6%, CC(C=Cc1ccccc1)=NNS(=O)(=O)c1ccc([N+](=O)[O-])cc1 -6.47%, Cc1ccc(C2=Nc3c(ccc4ccccc34)C(c3ccncc3)=NN2)cc1 2.19%, COc1ccc(C(CNC(=O)c2ccc(S(=O)(=O)Nc3ccccc3C)cc2)N2CCOCC2)cc1 (configuration not stated) -2.84%, CNc1nc(-c2ccccc2)cc(-c2ccccc2)n1 21.8%, COc1ccc(CNC2CCCCC2)cc1 -32.1%, NC(=O)c1ccc(N2CCCC2)nc1 -0.443%, NS(=O)(=O)c1ccc(CCNC(=O)c2ccc(Cl)c(S(=O)(=O)N3CCCCCC3)c2)cc1 32.8%, Cc1c(Cl)c([N+](=O)[O-])nn1CCCC(=O)Nc1cc(Cl)ccc1Cl -14.8%, Cc1ccc(SCc2c(C(=O)N/N=C/C3CC=CCC3)nnn2-c2nonc2N)cc1 (configuration not stated) -16.5%, O=C(Cc1ccc(Cl)cc1)c1ccccc1 1.95%, O=C(CCCCCCCC(=O)N1CCCCC1)N1CCCCC1 -7.35%, CCN1C(=O)/C(=C\N2CCN(c3cccc(Cl)c3)CC2)SC1=S 8.1%, O=C(c1cccc(S(=O)(=O)N2CCCCCC2)c1)N1CCN(Cc2ccccc2)CC1 19.3%, O=C(NCCCN1CCOCC1)c1ccc(N2CCCC2)c([N+](=O)[O-])c1 -14.3%, Cn1c(=S)sc2ccc3ccccc3c21 5.87%, Cc1c[n+]([O-])ccc1[N+](=O)[O-] 4.11%, CCOc1ccc(NC(=O)CN(C)C(=O)CCSc2ccc(F)cc2)cc1OCC 39.6%, O=C(c1cccnc1)N(Cc1ccccc1)C(=O)c1cccnc1 -2.46%, CNc1nc(=O)n(C2CCCO2)cc1C (configuration not stated) 0.704%, CCOc1cc(/C=N/NC(=O)c2cccc(S(=O)(=O)N3CCOCC3)c2)ccc1OCC(=O)N(C)C 23.7%, COc1ccc(-c2nc3c(s2)CCc2onc(-c4ccc(Br)cc4)c2-3)cc1 58.7%, Cc1ccc(C)c(NS(=O)(=O)c2ccc(OCC(=O)NCc3cccnc3)cc2)c1 -23.5%, O=C(Cc1ccc(NC(=O)C2CCCN(C(=O)CCc3ccccc3)C2)cc1)Nc1ccc(C(=O)N2CCOCC2)cc1 (configuration not stated) 58.6%, Cc1cccc(NC(=O)c2ccc([N+](=O)[O-])o2)c1 0.0135%, COc1ccc(Br)cc1C(=O)NC(=S)Nc1cc(-c2nc3ccccc3[nH]2)ccc1C 60.8%, O=C(Nc1ccccc1C(=O)O)c1cc(S(=O)(=O)N2CCCCC2)cs1 -2.98%, CS(=O)(=O)c1ccc2nc(NC(=O)C3C4C=CC(C4)C3C(=O)O)sc2c1 (configuration not stated) 5.33%, O=C(N/N=C/c1ccoc1)c1ccc(Cl)cc1Cl -28.2%, COc1cc2[nH]c(O)c(C=O)c2cc1OC -52%, O=C(NNc1nc(N2CCCC2)nc(N2CCCC2)n1)c1ccccc1 -25.2%, Oc1cccc(CCc2ccccn2)c1 -0.288%, COc1ccc(/C=N/N=C2/C(=O)Nc3ccccc32)cc1O -2.91%, COc1cccc(/C=N/NC(=O)CNC(=O)c2ccc(S(=O)(=O)N3CCOCC3)cc2)c1OC 8.73%, O=[N+]([O-])c1cc2ccccc2nc1-c1ccccc1 -10.5%, c1ccc(-c2c[nH]c(-c3ccccc3)c2)cc1 9.83%, COc1ccc(Cl)cc1C=CC=NNC(=O)c1ccncc1 70%, CCOc1ccc(NC(=O)c2ccc(NC(=O)C3CCCO3)cc2)cc1 (configuration not stated) 24.7%, CC[C@]12c3[nH]c4cc(CCC(=O)N(C)C)ccc4c3CCN1C(=O)[C@@H](CC(=O)NCc1ccco1)C[C@@H]2C(=O)N1CCN(C(=O)c2ccco2)CC1 2.87%, COCCOC(=O)c1[nH]c2c(c1C)C(=O)CC(c1ccc(OC)cc1)C2 (configuration not stated) 41.6%, O=C1OCC2=C1C(c1ccc(Cl)cc1)c1cc3c(cc1O2)OCO3 (configuration not stated) 14%, COC(=O)c1ccc(NCc2cc(O)ccc2O)cc1 -3.37%, COc1cccc(C(=O)NCCS(=O)(=O)NCC2CCCO2)c1 (configuration not stated) -26.7%, O=C(Nc1ccc(N2CCOCC2)cc1)c1cccc(S(=O)(=O)N2CCOCC2)c1 65.7%, Cc1cccc(NC(=S)N2CCC(C(=O)c3ccc(F)cc3)CC2)c1 14.1%, CC(=O)c1ccc(NC(=O)C(C)OC(=O)c2ccc(NS(=O)(=O)c3ccc4[nH]c(=O)[nH]c4c3)cc2)cc1 (configuration not stated) 18.7%, COc1ccccc1N1CCN(C(=O)c2cc3c(-c4ccc(Cl)cc4)nn(C)c3s2)CC1 58.4%, COc1ccc(CCC(=O)Nc2ccc(Cl)c(S(=O)(=O)N3CCOCC3)c2)cc1OC 60.3%, Cc1nc(-c2ccc(Cl)cc2)sc1C(=O)NN 25.2%, C[C@]12CCC(=O)C=C1C=CC1C2CC[C@@]2(C)C1CC[C@@]21CCC(=O)O1 (some centres not stated) -3.73%, O=C(OC12CC3CC(CC(C3)C1)C2)c1ccc(NCc2cc(O)ccc2O)cc1 5.77%, COc1ccc(C(=O)N(C)Cc2ccc(OC)c(OC)c2OC)cc1S(=O)(=O)N1CCOCC1 -8.86%, COc1ccc(/C=C2/CCCc3ccccc3C2=O)cc1 12.7%, COc1cc(NC(=O)c2ccc3c(c2)OCO3)ccc1NC(=O)c1cccs1 58.8%, COc1ccc(S(=O)(=O)N2CCc3ccccc32)cc1C(=O)Nc1cc(S(C)(=O)=O)ccc1Cl 27.5%, C#CCOCCOCCOCCNc1nc(N2CCN(C(=O)Cn3cc(CCO)nn3)CC2)nc(N2CCN(C(=O)[C@H](CCCCN)n3cc(CCCC)nn3)CC2)n1 -18.7%, COc1cccc(C(=O)N/N=C(\C)c2cccc(NC(=O)c3ccc(F)cc3)c2)c1OC 61%, CCOC(=O)c1nc(Nc2ccc(C(=O)OC)cc2)c2ccccc2n1 33.7%, CCOc1cc(C(=O)N(Cc2ccccc2)c2ccc(C)cc2)ccc1OCC(=O)N1CCOCC1 5.71%, CC(=NNC(=S)N1CCCCCC1)c1ccccn1 22.4%, c1ccc(CNc2ncnc3[nH]ncc23)cc1 -13.5%
